Source: PubChem BioAssay AID687014 (The Scripps Research Institute Molecular Screening Center, 2013)
Values joined by “and” are separate entries in the source; they are usually repeats but may differ in a detail not shown here. Identical values can stand only once. Hit rate of the full screen: of about 370,000 compounds, about 6,800 (1.8%) were called active.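 The calls were made as follows: active = activation above a cutoff set at the mean of all screened compounds plus 3 SD (cut at about 10% in these data); inactive = the rest.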 The full list was thinned out, with actives kept by preference.

Tested on: Nuclear hormone receptor DAF-12 (Heterodera glycines), GAL4 fusion
Assay: H. glycines DAF-12 receptor agonists, primary screen, cell-based, luminescence, HEK293, GAL4 fusion, UAS-luciferase (AID 687014);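 also: 0% = DMSO wells and 100% = sodium butyrate wells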
Details: HEK293 GAL4-hgDAF12 UAS-luciferase reporter, agonist luminescence; at 6.8 µM; stronger effect = higher value; normalized to butyrate control

| SMILES | activation |
| --- | --- |
| COc1ccc(NC(=O)C2CCC(CNC(=O)[C@@H]3Cc4ccccc4CN3)CC2)cc1 (stereo partly specified) | -1.49% (inactive) |
| COC(=O)CCC(=O)N1CCCC(CO)(Cc2ccccc2)C1 (stereo unspecified) | 11.1% (active) |
| COc1cc(SC)ccc1C(=O)Nc1cc(C)ccn1 | 15.5% (active) |
| CCn1c(=O)n2n(c1=O)[C@@]1(C=C3CCCC[C@H]32)N=C(NC(=O)c2ccccc2)N(Cc2ccccc2)[C@H]1Cc1ccccc1 | -2.77% (inactive) |
| CC(C)CC(=O)N/C(N)=N/c1nc2ccccc2s1 | 9.05% (inactive) |
| Cc1ccc(NC(=O)c2ccco2)cc1 | 13.3% (active) |
| CCc1c(C)c2c(C)[nH]nc2oc1=O | -1.18% (inactive) |
| N#Cc1c(NC(=O)C2CC(Cl)=CCC2C(=O)O)sc2c1CCCCC2 (stereo unspecified) | -1.72% (inactive) |
| CCOC(=O)[C@]12CCCC=C1N(Cc1ccc(OC)cc1)C(=O)[C@@H]2CC(=O)N1CCOCC1 | 0.99% (inactive) |
| c1csc(-c2nnc(SCc3nc4ccccc4[nH]3)o2)c1 | -0.48% (inactive) |
| CC(C)(C)n1nc2c(c1NC(=O)c1ccc(S(=O)(=O)N3CCCC3)cc1)CS(=O)C2 (stereo unspecified) | -0.9% (inactive) |
| Cc1nn2c3cc(N4CCOCC4)ccc3nc2c2ccccc12 | 11.4% (active) |
| COc1ccccc1N1CCN(/N=C/c2ccc(O)cc2O)CC1 | 13% (active) |
| CN(C)Cc1cn(-c2ccc(-c3noc4c3C(=O)N(CC(=O)N3CCOCC3)CC4)cc2)nn1 | -1.17% (inactive) |
| COc1cccc2cc(/C(C)=N/NC(=O)c3ccco3)oc12 | 4.73% (inactive) |
| CN(CC(=O)Nc1ccc(Cl)cc1)C(=O)c1ccc(COc2ccccc2)cc1 | 0.13% (inactive) |
| Cc1ccsc1C(=O)N/N=C/c1ccc([N+](=O)[O-])cc1 | 13.9% (active) |
| O=S(=O)(c1cccs1)N1CCCc2nc(-c3ccc(Br)cc3)ccc21 | -0.93% (inactive) |
| C#CCCN([C@H](C(=O)OC)C(C)C)S(=O)(=O)c1ccc(F)cc1Br | 2.22% (inactive) |
| CC(C)CNc1cccc2c1S(=O)(=O)N(Cc1cn(Cc3ccc(Cl)cc3)nn1)Cc1ccccc1O2 | 1.68% (inactive) |
| C/C(=N\NC(=S)NC1CCCCC1)c1ccc(C)o1 | 3.96% (inactive) |
| CCc1ccc2oc(-c3ccc(N)cc3)nc2c1 | 15.5% (active) |
| CCC(C(=O)NC(C)(C)C)n1c(-c2ccccc2)nc2ccccc21 (stereo unspecified) | 0.22% (inactive) |
| CN1CCN(CCNC(=O)Nc2ccccc2[N+](=O)[O-])CC1 | 0.56% (inactive) |
| CCOC(=O)c1c(S(=O)(=O)Nc2cccc(Cl)c2)c(C)n(C)c1C | -4.39% (inactive) |
| COCCCNC(=O)C[C@H]1C[C@@]2(C(=O)OC)C(=C[C@H](C(C)(C)C)O[C@@H]2C)N(Cc2ccc3c(c2)OCO3)C1=O | 1.15% (inactive) |

| SMILES | activation |
| --- | --- |
| O=C(NCCCN1CCOCC1)c1cnn2c(-c3ccccc3)cc(-c3ccccc3)nc12 | -2.14% (inactive) |
| COC(=O)c1ccc(CSc2nnc(NC(C)C)s2)cc1 | -0.67% (inactive) |
| CN1[C@H](Cc2ccccc2)COc2cccc(N3CCSCC3)c2S1(=O)=O | 4.83% (inactive) |
| O=C(N[C@H](Cc1ccccc1)C(=O)N1CCCN(Cc2cccs2)CC1)[C@H]1O[C@@H](n2ccc(=O)[nH]c2=O)[C@H](O)[C@@H]1O | -0.37% (inactive) |
| CC(C)c1cccc(-c2csc(C(O)c3ccccc3)n2)c1 (stereo unspecified) | 5.67% (inactive) |
| CCOC(=O)C1CCN(C(=O)C(C)(C)NC(=O)Nc2ccccc2Cl)CC1 | 0.66% (inactive) |
| Cc1cc(C)cc(NC(=O)N2CCC(N(C)CCC(C)C)CC2)c1 | 3.99% (inactive) |
| COC(=O)C[C@@H]1CC[C@@H]2[C@H](COc3ccc(NC(=O)c4cccc(F)c4)cc3C(=O)N2C)O1 | 7.18% (inactive) |
| O=C(CSc1nnnn1C1CCCC1)N1CCCCC1 | 11.8% (active) |
| COc1ccccc1CCNC(=O)C1CCN(c2nc(C)cc(C)n2)CC1 | -1.32% (inactive) |
| O=C(CSc1nc2c(c(=O)[nH]1)CCCC2)N1CCCCC1 | -4.02% (inactive) |
| CC(=O)c1cc(C#N)c(SCC(=O)C(C)(C)C)nc1C | 27.1% (active) |
| COC(=O)c1ccc(NC(=S)Nc2cccc(C)n2)cc1 | 1.63% (inactive) |
| O=C1Nc2ccccc2C1=NN=Cc1ccco1 | 0.84% (inactive) |
| CS(=O)(=O)N1CCC(C(=O)N2CCN(c3ccccc3)CC2)CC1 | -2.01% (inactive) |
| Cc1ccc(-n2c(SCC(=O)Nc3ccc(S(=O)(=O)Nc4nccs4)cc3)nnc2-c2ccccn2)cc1 | -1.35% (inactive) |
| COc1ccc(CN(CCN2CCOCC2)C(=O)c2ccc(C)cc2)cc1OC | 2.69% (inactive) |
| O=C(NCCc1c[nH]c2ccccc12)c1cc2ccccc2oc1=O | 14.6% (active) |
| COc1ccc([C@H]2OC(=O)C[C@H]2C(=O)N2CCN(c3ccccc3F)CC2)cc1OC | 0.07% (inactive) |
| O=C(CNS(=O)(=O)c1ccccc1F)N1CCN(c2ccccn2)CC1 | 0.61% (inactive) |
| Cc1sc2ncnc(N3CCC(C(=O)NNC(=O)c4ccc(F)cc4)CC3)c2c1C | -1.73% (inactive) |
| COC(=O)C1=C(C(=O)OC)C2C=C(C(C)C)C1C(=O)C2(C)O (stereo unspecified) | 2.89% (inactive) |
| O=C(NCCCc1ccccc1)[C@H](Cc1ccccc1)NC1(C(=O)NCCc2c[nH]c3ccccc23)CCC1 | -3.84% (inactive) |
| O=C(Nc1ccccc1)O/N=C1/CCCc2occc21 | 1.6% (inactive) |
| COC(=O)C1CN(Cc2cn(Cc3ccc(F)cc3)nn2)CCS(=O)(=O)N1Cc1ccc(Cl)cc1 (stereo unspecified) | -1.71% (inactive) |
| Cc1ccn(CC(=O)N2N=C(C(F)F)CC2(O)C(F)F)n1 (stereo unspecified) | 1.75% (inactive) |

| SMILES | activation |
| --- | --- |
| Cc1ccc(C)c(NC(=O)CCS(=O)(=O)c2ccccc2)c1 | -2.63% (inactive) |
| O=C(c1cccc(C(F)(F)F)c1)N1CC[C@H]2[C@H](CCCN2Cc2cc(F)cc(F)c2)C1 | 1.35% (inactive) |
| CC(=O)c1ccc(N2CCN(CC(O)c3ccccc3)CC2)cc1 (stereo unspecified) | -0.45% (inactive) |
| COc1cc(N/C=C2\CC(=O)NC(C)=C2C#N)cc(OC)c1OC | -2.99% (inactive) |
| COC(=O)[C@]12C[C@H](CC(=O)NCc3ccccc3)C(=O)N(CCC3=CCCCC3)C1=C[C@H](C(C)(C)C)O[C@@H]2C | -0.89% (inactive) |
| FC(F)(F)c1cccc(NC(=S)OC2CCC23CCC(c2ccccc2)CC3)c1 (stereo unspecified) | 2.72% (inactive) |
| CC(=O)c1ccc(NC(=O)c2cc(-c3cccs3)on2)cc1 | 1.57% (inactive) |
| O=C1C(C=NCC2CCCO2)=C(O)c2ccccc21 (stereo unspecified) | 13.2% (active) |
| CC1(c2nnc(-c3ccncc3)o2)CC(c2cccnc2)=NO1 (stereo unspecified) | 3.68% (inactive) |
| O=C(Nc1ccccc1)Nc1nc2ccccc2s1 | 26.4% (active) |
| C/C(CC(=O)NC(C)(C)C)=N\NC(=O)c1ccco1 | 12.8% (active) |
| Cc1ccc(C)c(-n2nnnc2SCC(=O)c2c(N)n(C)c(=O)n(C)c2=O)c1 | -2.28% (inactive) |
| COC(=O)C1=C(C)N(Cc2ccccc2C(F)(F)F)C(=NCC2CC2)NC1c1cccc(Cl)c1 (stereo unspecified) | 4.82% (inactive) |
| CCOC(=O)[C@]12CCCC3=C1N(CCC3)C(=O)[C@@H](CC(=O)N1CCSCC1)C2 | -0.16% (inactive) |
| COc1ccc(NC(=O)N(C)C[C@@H]2OCCCC[C@@H](C)Oc3ccc(NC(=O)NC4CCCCC4)cc3C(=O)N([C@H](C)CO)C[C@@H]2C)cc1 | 2.86% (inactive) |
| Cc1ccc(NC(=O)CN2CCC(C(N)=O)CC2)cc1[N+](=O)[O-] | 0.92% (inactive) |
| O=C(CCCOc1ccccc1)NNC(=O)c1ccc(Cl)cc1 | -0.32% (inactive) |
| Cc1sc2ncnc(N3CCC(C(=O)Nc4ccc(F)cc4Cl)CC3)c2c1C | -1.36% (inactive) |
| CCCc1ccc(OCc2ccc(C(=O)N/N=C/c3cccc([N+](=O)[O-])c3)o2)c(OC)c1 | 0.57% (inactive) |
| COc1ccc(-n2c(SCC(=O)Nc3ccc4cn[nH]c4c3)nnc2-c2cccnc2)cc1 | -0.21% (inactive) |
| c1coc(CCNc2ncnc3ccc(-c4ccc5c(c4)OCO5)cc23)c1 | -2.33% (inactive) |
| O=C(O)Cc1csc(-c2cccc(Oc3ccccc3)c2)n1 | 2.98% (inactive) and 2.42% (inactive) |
| CC(C)(C)C1CCC(=NNC(=O)c2cc(-c3ccccc3)n[nH]2)CC1 (stereo unspecified) | 6.27% (inactive) |
| COc1cccc(N2CCN(CC(=O)N(C)Cc3ccc(F)cc3)CC2)c1 | 2.78% (inactive) |
